The results in this text go back to PubChem BioAssay AID504332 (National Center for Advancing Translational Sciences (NCATS), 2011).

Values joined by “and” are separate entries in the source; they are usually repeats but may differ in a detail not shown here. Equal values may be shown once. The whole screen tested about 350,000 compounds, of which about 31,000 (8.9%) were called active. Not shown: some 15% with an inconclusive outcome. Calls follow the shape of the dose curve; as a rule, active = well fitted inhibition curve with a large enough effect; inconclusive = small, poorly fitted or top-dose-only effect; inactive = no such curve, though single readings can be large or run the other way. This excerpt belongs to a sample that is enriched for actives. More than one record can exist for a structure, and the calls need not agree.
% is scaled to controls: 0 for no effect and ±100 for the full control effect; potency is read from the fitted curve at half-maximal effect.

Sequence of Histone-lysine N-methyltransferase EHMT2 (Homo sapiens) (Q96KQ7 913-1193 limits assumed): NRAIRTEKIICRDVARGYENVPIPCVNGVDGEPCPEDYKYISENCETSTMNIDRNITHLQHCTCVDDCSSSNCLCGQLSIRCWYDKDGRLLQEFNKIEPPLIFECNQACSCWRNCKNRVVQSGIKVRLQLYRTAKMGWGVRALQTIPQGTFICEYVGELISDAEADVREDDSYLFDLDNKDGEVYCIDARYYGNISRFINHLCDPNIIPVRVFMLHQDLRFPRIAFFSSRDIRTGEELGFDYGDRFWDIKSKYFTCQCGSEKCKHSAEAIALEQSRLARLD

The experiment addresses Histone-lysine N-methyltransferase EHMT2 (Homo sapiens) (UniProt Q96KQ7). As to the kind of experiment: qHTS Assay for Inhibitors of Histone Lysine Methyltransferase G9a. Also: nearly all actives have a fitted effect of over 75% in size. The following applies: G9a H3K9 monomethylation, AlphaScreen, 2 h; series mostly up to 59 µM; activity, negative = inhibition: at the top concentration. Summed up:
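G9a (20 nM) preincubated 15 min RT with compounds, then 500 nM biotinylated H3K9 peptide and 20 uM SAM added; 2 h RT reaction. Monomethyl-H3K9 product detected by AlphaScreen with anti-H3K9me1 antibody, streptavidin donor and anti-rabbit IgG acceptor beads.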
On the technique in general: Quantitative high-throughput screening tests each substance at several concentrations.
As to `COc1ccc(-c2cc(C(F)(F)F)nc(SCC(=O)N(C)Cc3ccccc3)n2)cc1OC`, the “activity, negative = inhibition” value is 16.6% (inactive).

Turning to `CCN(CC)C(=O)CN(c1cccc([N+](=O)[O-])c1)S(=O)(=O)c1ccccc1`, the “activity, negative = inhibition” value is -1.93% [at 102 µM] (inactive).

Regarding `Cc1csc2nc(COC(=O)c3ccc(NC(=O)COc4ccccc4F)cc3)cc(=O)n12`, the “activity, negative = inhibition” value was 6.31% [at 12.7 µM] (inactive).

As for `CC(C)(C)NC(=O)COc1ccc(CNc2ccc3[nH]c(=O)[nH]c3c2)cc1`, the Potency is 31.6 µM (active).

With `COc1ccc(-c2nc3scc(CCNS(=O)(=O)c4cc(F)ccc4OC)n3n2)cc1OC`, the “activity, negative = inhibition” value was 7.7% (inactive).

Turning to `Nc1nc(SCC(=O)Nc2ccc(Cl)c([N+](=O)[O-])c2)n[nH]1`, the “activity, negative = inhibition” value is -3.46% [at 12.7 µM] (inactive).

With `Cc1ccc(F)cc1NC(=O)CSCc1c(C)noc1C`, the “activity, negative = inhibition” value was 28% [at 12.7 µM] (inactive).

In the case of `CCOC(=O)[C@H]1[C@H]2COc3cc(OC)ccc3[C@@H]2N2C(=O)N(c3ccc(Br)cc3)C(=O)[C@@]12C`, the “activity, negative = inhibition” value was -5.49% [at 102 µM] (inactive).

As to `Cc1nn(CC(=O)N/N=C/c2ccc(F)cc2)c(C)c1[N+](=O)[O-]`, the “activity, negative = inhibition” value was -0.915% [at 102 µM] (inactive).

Take `COc1cc(NC(=O)c2cc(C3CC3)nc3c2c(C)nn3-c2ccccc2)cc(OC)c1`: the “activity, negative = inhibition” value is 5.19% (inactive).

As for `O=C(NCc1ccc(Cl)cc1)c1ccc2c(c1)nnn2C1CCCC1`, the “activity, negative = inhibition” value was -6.56% (inactive).

With `CC(C)(C)OC(=O)N1CCC(c2c(C(=O)N3CCN(c4cccc(Cl)c4)CC3)cnn2-c2cccc(Cl)c2)CC1`, the “activity, negative = inhibition” value is -27.2% (inactive).

In the case of `COc1ccc([C@H]2CC(=O)C=C(/C=C/c3ccc(Cl)cc3)C2)cc1`, the “activity, negative = inhibition” value is 9.28% [at 2.33 µM] (inactive).

For `Cc1cc(C)c2c3c(sc2n1)C(c1ccccc1)C(C#N)=C(N)O3` (configuration not stated), the Potency is 14.1 µM (active).

Regarding `COc1ccc(C2c3c(oc4ccccc4c3=O)C(=O)N2Cc2ccc3c(c2)OCO3)cc1` (configuration not stated), the “activity, negative = inhibition” value is -28.3% (inactive).

Consider `O=C(CCn1ccc2cc(S(=O)(=O)N3CCCC3)ccc21)NCc1cccc(Cl)c1`, for which the “activity, negative = inhibition” value is -5.24% (inactive).

As for `Cc1ccc(C)c(NC(=O)CSC2=Nc3ccccc3N=C(c3ccc(F)cc3)C2)c1`, the “activity, negative = inhibition” value was 5.92% (inactive).

Take `O=C(O)CCn1c(Cc2ccccc2)nc2ccccc21`: the activity, negative = inhibition was 13.2% [at 102 µM] (inactive).

Take `Cc1ccc(NC(=S)Nc2ncccc2C)c(C)c1`: the Potency was 31.6 µM (active).

Regarding `CCN(CC)c1ccc(NS(=O)(=O)c2cc(-c3cc(C)no3)ccc2C)c(C)c1`, the Potency is 3.16 µM (active).

As for `O=[N+]([O-])/C(N=Nc1ccccc1)=N\Nc1ccccc1`, the Potency was 31.6 µM (active).

Turning to `Brc1ccc2c(c1)NC(c1cccnc1)=NC(c1ccccc1)=N2`, the “activity, negative = inhibition” value was 1.49% (inactive).

As for `O=C(c1ccncc1)c1ccc([N+](=O)[O-])cc1`, the “activity, negative = inhibition” value is -22.8% [at 102 µM] (inactive).

Regarding `COc1cc(C(=O)Nc2ccc(OCc3cc(=O)n4ccc(C)cc4n3)cc2)cc(OC)c1OC`, the “activity, negative = inhibition” value is 0.891% (inactive).

Turning to `CC(C)Cn1c(N)c(C(=O)NCc2cccs2)c2nc3ccccc3nc21`, the “activity, negative = inhibition” value is 93.7% (inactive).

With `CC1(C)SC2C(NC(=O)COc3ccccc3)C(=O)N2C1C(=O)O` (configuration not stated), the Potency entry is “inactive and 39.8 µM (active)”.

Turning to `Cc1ccc(N2C(=O)CC(N3CCSCC3)C2=O)c(C)c1` (configuration not stated), the “activity, negative = inhibition” value was -5.6% [at 102 µM] (inactive).

As for `CCc1ccc(NC(=O)c2nn(-c3ccc(C)cc3)c(=O)n(C)c2=O)cc1`, the “activity, negative = inhibition” value was -3.54% (inactive).

Turning to `O=C(/C=C/c1ccc(Cl)cc1Cl)c1cccnc1`, the Potency is 8.91 µM (active).

For the compound `CCc1ccc2nc(N(CCCN(C)C)C(=O)c3ccc4c(c3)OCCO4)sc2c1`, the “activity, negative = inhibition” value is 89.7% [at 102 µM] (inactive).

As for `CCOC(=O)N1CCN(S(=O)(=O)c2cc(Br)cc3c2N(C(=O)C2CC2)CC3)CC1`, the “activity, negative = inhibition” value is 26% (inactive).

Turning to `COc1ccc(CC(=O)OC(C)C(=O)Nc2ccc(S(N)(=O)=O)cc2)cc1` (configuration not stated), the activity, negative = inhibition was -8.93% [at 2.33 µM] (inactive).

For `COc1ccccc1C(=O)NCCC(=O)N(C)Cc1cccnc1`, the “activity, negative = inhibition” value was 9.72% (inactive).

As to `COc1cc(NC(=O)CN2C(=O)NC(C)(c3ccc(OC(F)F)cc3)C2=O)cc(OC)c1OC` (configuration not stated), the activity, negative = inhibition was 9.2% [at 102 µM] (inactive).

Take `N#Cc1nc(Cc2cccc3ccccc23)oc1NCc1ccc2c(c1)OCO2`: the Potency was 10 µM (active).

In the case of `CC(=O)N/N=C/c1cc2c(cc1[N+](=O)[O-])OCO2`, the “activity, negative = inhibition” value is 1.79% [at 102 µM] (inactive).

Regarding `Cc1ccc(S(=O)(=O)N2[C@@H](c3ccccc3F)C(C(=O)O)=CC[C@H]2c2ccc(Cl)cc2)cc1`, the activity, negative = inhibition is -0.77% [at 2.33 µM] (inactive).

In the case of `Cc1oc2ccc(O)c(CN3CCOCC3)c2c1C(=O)Nc1cccc(Cl)c1C`, the “activity, negative = inhibition” value was 0.579% (inactive).

Take `CCOC(=O)c1ccccc1N1C(=O)C2Sc3[nH]c(=O)sc3C(/C=C/c3ccccc3)C2C1=O` (configuration not stated): the Potency was 3.16 µM (active).

For the compound `Cc1ccc(-n2c(SCC(=O)Nc3cccc(F)c3)nc3c(oc4ccccc43)c2=O)cc1C`, the “activity, negative = inhibition” value was -33.8% (inactive).

Turning to `c1ccc(CC2CCN(c3nc4ccccc4n4cnnc34)CC2)cc1`, the activity, negative = inhibition is 26.6% [at 12.7 µM] (inactive).

As for `CCN1CCN(CC(=O)c2cc(OC)c(OC)c(OC)c2)CC1`, the Potency is 39.8 µM (active).

As for `Cc1nn(-c2ccccn2)c2c1C(c1ccncc1)C1=C(CC(C)(C)CC1=O)N2` (configuration not stated), the “activity, negative = inhibition” value is -38.3% (inactive).

In the case of `CC(C)c1ccc(NC(=O)Cn2c3ncccc3c(=O)n2-c2ccccc2)cc1`, the “activity, negative = inhibition” value was 7.51% (inactive).

For `O=C(Cc1ccc([N+](=O)[O-])cc1)Nc1ccc(C(=O)N2CCOCC2)cc1`, the activity, negative = inhibition is -23% [at 102 µM] (inactive).

In the case of `Cc1ccc(NC(=O)CSc2nc(=O)n(CCN(C)C)c3c2CCCC3)c(C)c1`, the “activity, negative = inhibition” value is 6.7% [at 0.501 µM] (inactive).

As to `Cc1ccc(S(=O)(=O)NCc2nc3nc(C)cc(C)n3n2)cc1`, the “activity, negative = inhibition” value was -4.11% (inactive).
